Screens deposited in PubChem BioAssay by National Center for Advancing Translational Sciences (NCATS).
FLuc modulator = qHTS profiling assay for firefly luciferase inhibitor/activator using purifed enzyme and Km concentrations of substrates (counterscreen for miR-21 project); Potency, µM (highest dose often 57.5 µM), for the others: top-dose activity change, negative = inhibition, actives largely listed as inhibitors; purified FLuc, Km substrates, luminescence inhibition; actives 6.9% (n = 360,000); Luciferin 4-monooxygenase (Photinus pyralis), P08659; AID 588342, 2011;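 also: plate controls were vehicle for no effect and reference inhibitor for full effect; nearly all actives have a fitted effect of over 55% in size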
Target sequence (P08659 whole entry, looked up): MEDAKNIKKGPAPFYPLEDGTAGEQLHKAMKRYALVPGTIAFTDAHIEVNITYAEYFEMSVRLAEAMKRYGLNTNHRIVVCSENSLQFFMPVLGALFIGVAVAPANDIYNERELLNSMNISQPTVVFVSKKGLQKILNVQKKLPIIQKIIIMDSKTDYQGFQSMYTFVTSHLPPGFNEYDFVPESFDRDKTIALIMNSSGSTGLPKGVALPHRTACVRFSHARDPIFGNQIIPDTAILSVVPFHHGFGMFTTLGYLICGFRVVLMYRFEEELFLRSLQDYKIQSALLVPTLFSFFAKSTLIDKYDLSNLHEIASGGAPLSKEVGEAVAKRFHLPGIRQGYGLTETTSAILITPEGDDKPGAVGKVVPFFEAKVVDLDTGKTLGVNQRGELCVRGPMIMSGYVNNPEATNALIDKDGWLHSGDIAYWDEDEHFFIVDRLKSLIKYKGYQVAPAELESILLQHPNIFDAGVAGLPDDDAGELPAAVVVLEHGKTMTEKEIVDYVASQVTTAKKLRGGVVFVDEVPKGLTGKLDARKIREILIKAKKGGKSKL
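Biochemical qHTS of compounds, final roughly 60 µM downward over six points, against 10 nM purified firefly luciferase using Km concentrations of substrates (10 uM D-luciferin, 10 uM ATP) in Tris acetate pH 7.5 buffer; luminescence output.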
ELG1 genotox = qHTS screen for small molecules that induce genotoxicity in human embryonic kidney (HEK293T) cells expressing luciferase-tagged ELG1. HEK293T ELG1-luciferase reporter, luminescence, 16 h. Potency, µM (series often up to 46 µM), for inactives: at the highest dose activity change, positive = activation, most hits filed as activators. actives 1.3% (n = 330,000). AID 504466, 2011; also: % of control where 0% means no effect; nearly all actives have a fitted effect of over 60% in size
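16 hr compound incubation (37 °C, 5% CO2) of HEK293T cells carrying luciferase-tagged ELG1; luciferase then measured by ONE-Glo luminescence after 30 min at RT.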
ELG1 repair inh = qHTS screen for small molecules that inhibit ELG1-dependent DNA repair in human embryonic kidney (HEK293T) cells expressing luciferase-tagged ELG1. HEK293T ELG1-luciferase reporter, luminescence, 16 h; DNA damage induced by 5-fluorouridine. Potency, µM (titrated, usually from 46.1 µM), for inactives: at the highest dose activity change, negative = inhibition, actives largely listed as inhibitors. actives 2.3% (n = 330,000); also: % is scaled to controls: 0 for no effect and ±100 for the full control effect; nearly all actives have a fitted effect of over 55% in size
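Overnight (16 hr) co-exposure of 2,000 cells/well to 5-fluorouridine and compound at 37 °C preceded detection. Luciferase was quantified via ONE-Glo luminescence; loss of signal denotes inhibition.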
SMN2 splice up = qHTS Assay for Enhancers of SMN2 Splice Variant Expression; HEK293 SMN2-luciferase splicing reporter, luminescence, 30-36 h; Potency, µM (titrated, usually from 46.1 µM), without a hit: at the highest dose activity change, positive = activation, actives largely listed as activators; actives 2.8% (n = 210,000); AID 1458, 2008; also: % of control where 0% means no effect; nearly all actives have a fitted effect of over 55% in size
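HEK293 cells carry an SMN2 […]–luciferase reporter in which exon 7 inclusion puts luciferase in frame. Cells were plated 10-12 h before compound addition, then incubated 30-36 h at 37C. ONE-Glo luminescence was read; sodium butyrate at 4.5 mM final served as control.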
NPC1 prom act = qHTS Assay for NPC1 Promoter Activators | Potency, µM (doses to about 9.22 µM), without a hit: at the highest dose activation, hits mostly activators | Huh7 NPC1 promoter luciferase reporter, 24 h | actives 2.4% (n = 320,000) | AID 485313, 2010; also: % of control where 0% means no effect; nearly all actives have a fitted effect of over 60% in size
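Cells: Huh7 expressing luciferase under the NPC1 promoter, 1500/well. Seeded 2 h, compound added, incubated 24 h at 37 °C. Luciferase reagent, 10 min ambient, then luminescence.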
Rab9 prom act = qHTS Assay for Rab9 Promoter Activators | Huh7 Rab9 promoter-luciferase reporter, luminescence, 24 h | Potency, µM (titrated, usually from 9.22 µM), inactives show top-dose activation, negative = inhibition, actives largely listed as activators | actives 2.8% (n = 320,000) | AID 485297, 2010; also: % of control where 0% means no effect; nearly all actives have a fitted effect of over 60% in size
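Huh7 reporter line, Rab9 promoter upstream of luciferase. Compound exposure 24 h at 37 °C in reduced-serum medium with 10% FBS. Read-out: luminescence.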
* hit, by the source's call; ? = inconclusive; / = no result shown; [ ] = dose if it differs, or a comment. Only some compounds are listed: those with a hit (about 9.4% of all), similar ones and a draw of the others. Calls follow the shape of the dose curve; as a rule, active = well fitted curve in the direction sought with a large enough effect; inconclusive = small, poorly fitted or top-dose-only effect, or another doubt; inactive = no such curve, though single readings can be large; an effect the other way counts as inactive or inconclusive. Potency is read from the fitted curve at half-maximal effect.

SMILES | FLuc modulator | ELG1 genotox | ELG1 repair inh | SMN2 splice up | NPC1 prom act | Rab9 prom act
O=C(/C=C/c1ccc(Cl)cc1Cl)Nc1cccc(S(=O)(=O)NC2=NCCC2)c1 | 0.12µM* | ? | ? | 5.6µM* | 1µM* | 0.35µM*
Cc1ccc(CSc2nnc(-c3ccc4c(c3)OCO4)o2)cc1 | ? | 8% | ? | 13% | 3% | -6%
C/C(=N\NC(=O)C1COc2ccccc2O1)c1ccccn1 (configuration not stated) | -11% | 12µM* | ? | -76% | -12% | -25%
COc1ccc2nc(NC(=O)CCc3cc(OC)c(OC)c(OC)c3)sc2c1 | 2% | -12% | 10µM* | -13% | -5% | -2%
CCOc1ccccc1Nc1nnc(-c2cc3cc(Cl)ccc3oc2=O)s1 | -1% | / | / | / | / | /
COC(=O)c1ccc(Nc2nc(-c3ccc(C)cc3)nc3ccccc23)cc1 | ? | / | / | 6% | / | /
CCc1ccc(C(=O)/C=C/Nc2ccc(S(=O)(=O)Nc3onc(C)c3C)cc2)cc1 | 11µM* | 13% | ? | 7% | 20% | ?
CCCC(=O)Nc1ccc(NC(=O)c2ccccc2Cl)nc1 | ? | ? | ? | ? | 15% | 20%
CC(C)c1ccc(NC(=O)C(c2ccccc2)N2CCOCC2)cc1 (configuration not stated) | ? | 2% | ? | -7% | 2% | 15%
O=C(Nc1ccccc1O)c1c(O)c2c([nH]c1=O)CCCC2 | 7.6µM* | ? | ? | 18µM* | ? | 3.5µM*
COC(=O)c1ccccc1NC(=O)c1cccc(COc2ccccc2Cl)c1 | 17µM* | ? | ? | 11µM* | ? | 0.45µM*
Cc1ccc2nc3n(c(=O)c2c1)-c1ccccc1C(=O)NC3Cc1ccccc1 (configuration not stated) | 2% | 3% | 24% | / | -1% | 1%
COc1ccc(-c2nn(-c3ccccc3)cc2C(=O)O)cc1OC | 15µM* | 7% | 13% | 3% | 4% | 8%
Cc1cccc(OC(=O)c2nc(SCc3ccccc3F)ncc2Cl)c1 | 5% | / | / | -6% | / | /
CC1(OC(=O)c2ccco2)C(=O)C2=COC(C3CC3)=CC2=C(Br)C1=O (configuration not stated) | / | / | / | -6% | / | /
CC1Cc2cc(S(=O)(=O)N(C)c3ccc(Br)cc3)ccc2N1C(=O)C1CC1 (configuration not stated) | 1% | / | / | / | / | /
COc1ccccc1C(=O)Nc1nnc(SCc2cc(=O)c3cc(Cl)ccc3[nH]2)s1 | -8% | / | / | / | / | /
CCCCSCCCNC(=O)C1CCN(Cc2nc(-c3ccc(CC)cc3)oc2C)CC1 | -18% | / | / | 2% | / | /
Cc1ccc(NC(=O)Nc2ccc(Cl)c(Cl)c2)nc1 | ? | ? | ? | / | ? | 4.5µM*
Cc1cc(NC(=O)c2cc(F)c(F)cc2Cl)no1 | -16% | 3% | 21% | 1% | -1% | 3%
CC(C)(C)OC(=O)C[C@@H]1C/C=C\C[C@@H](CC(=O)N(CCO)Cc2ccccc2)C(=O)NC[C@@H](c2ccccc2)OC1=O | / | -3% | ? | / | / | /
Clc1ccc2nc(CSc3nc4ccccc4o3)cn2c1 | 1.9µM* | 2.6µM* | ? | 18µM* | 0.89µM* | 1µM*
Cc1c(C(=O)Nc2ccc3c(c2)OCCO3)sc2ncnc(N3CCCCC3C)c12 (configuration not stated) | 11µM* | -11% | ? | / | -2% | -1%
Cc1csc(NC(=O)c2ccccc2C(=O)O)n1 | 0% | -3% | 1% | -3% | -5% | -4%
Cc1cc2oc(=O)c(CC(=O)O)c(C)c2c2occ(C(C)(C)C)c12 | 21µM* | 20% | ? | / | ? | 15%
SMILES | FLuc modulator | ELG1 genotox | ELG1 repair inh | SMN2 splice up | NPC1 prom act | Rab9 prom act
O=C(Nc1nc2ccc(C(=O)N3CCCCC3)cc2s1)C1CCCCC1 | -12% | 6% | ? | / | -19% | -11%
COc1ccccc1OC(=O)CCN1c2ccccc2Sc2ccccc21 | 0% | 2% | 3% | 1% | -4% | -8%
COc1ccc(Nc2cc(C(=O)NCCCN3CCOCC3)c3ccccc3n2)cc1OC | 17µM* | -3% | ? | 3% | 4% | 1%
O=C(c1ccc2c(=O)n(CCc3ccccc3)c(=O)[nH]c2c1)N1CCN(c2ccc(Cl)cc2)CC1 | -1% | / | / | -29% | / | /
COc1cc(/C=C/C(=O)c2c(O)cc(C)oc2=O)cc(OC)c1O | -16% | -2% | ? | -30% | 1% | 2%
Cc1cc(NC(=O)CSc2nc(-c3cccc(F)c3)nc3c2c(=O)n(C)c(=O)n3C)no1 | -2% | / | / | / | / | /
O=C(Cc1cccc2ccccc12)N/N=C/c1ccc2cccc(O)c2n1 | ? | -6% | -6% | / | -1% | -6%
COc1ccc(C(=O)N/N=C(\C)c2cccc(NC(=O)c3ccc(F)cc3)c2)c(OC)c1 | 4.3µM* | 3% | ? | / | 30% | 30%
COc1cccc(-c2ccc3c(N)c(C(=O)NC4CC4)sc3n2)c1 | 3µM* | ? | ? | / | 2µM* | ?
C=CCOc1ccc(CN(C)C(=O)CNC(=O)c2ccc(-c3ccccc3)cc2)cc1 | -13% | -32% | 23µM* | / | -10% | -15%
Cc1nn(-c2ccc(F)cc2)c(Cl)c1/C=N/NC(=O)c1ccc(O)cc1 | 19µM* | -3% | -6% | 9% | 2% | 0%
O=C(CCCc1cccs1)Nc1nc2c(s1)CCCC2 | 24µM* | ? | ? | 16µM* | ? | ?
CCCCCn1c(CN(C)Cc2ccccc2)nc2c1c(=O)n(C)c(=O)n2C | -1% | -12% | 18µM* | -60% | 2% | -2%
O=C(CSc1n[nH]c(-c2ccccc2)n1)NCCc1ccccc1 | -16% | / | / | / | / | /
Cc1cc(C)cc(N/C(N)=N/c2nc(C)cc(C)n2)c1 | 2% | -2% | 15µM* | -22% | -1% | -12%
